FLuc modulator – counter-screen for miR-21 project: firefly luciferase inhibitors or activators; P08659; purified FLuc, Km substrates, luminescence inhibition; Potency, µM (titrated, usually from 57.5 µM), without a hit: at the top dose activity change, negative = inhibition, actives largely listed as inhibitors; 6.9% of 360,000 active;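 further: plate controls were vehicle for no effect and reference inhibitor for full effect; nearly all actives have a fitted effect of over 55% in size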
Target sequence (P08659 whole entry, looked up): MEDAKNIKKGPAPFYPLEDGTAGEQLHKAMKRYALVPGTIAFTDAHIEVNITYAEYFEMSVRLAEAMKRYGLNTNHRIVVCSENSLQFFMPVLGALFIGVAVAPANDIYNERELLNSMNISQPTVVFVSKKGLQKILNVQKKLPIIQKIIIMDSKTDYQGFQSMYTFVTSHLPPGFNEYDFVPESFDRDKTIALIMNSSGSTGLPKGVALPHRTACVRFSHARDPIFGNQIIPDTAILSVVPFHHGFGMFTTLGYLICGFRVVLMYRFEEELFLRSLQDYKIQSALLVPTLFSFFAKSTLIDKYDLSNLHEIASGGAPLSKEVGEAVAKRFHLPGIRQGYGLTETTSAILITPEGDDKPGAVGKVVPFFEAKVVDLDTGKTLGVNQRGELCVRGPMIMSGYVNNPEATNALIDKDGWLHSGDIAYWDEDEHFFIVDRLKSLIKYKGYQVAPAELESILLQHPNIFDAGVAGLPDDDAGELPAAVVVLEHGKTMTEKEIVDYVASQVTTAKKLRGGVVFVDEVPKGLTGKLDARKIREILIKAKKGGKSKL
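Biochemical qHTS of compounds, final roughly 60 µM downward over six points, against 10 nM purified firefly luciferase using Km concentrations of substrates (10 uM D-luciferin, 10 uM ATP) in Tris acetate pH 7.5 buffer; luminescence output.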
Luc counter – counter-screen: inhibitors of Kinase-Glo firefly luciferase | AID 1379 | Kinase-Glo luciferase, ATP luminescence, 8 min | Q27757 | 0.28% of 200,000 active | Potency, µM (doses to about 38.3 µM), without a hit: at the highest dose activity change, negative = inhibition, most hits filed as inhibitors; further: on the % scale 0 is the no-effect control and ±100 the full control effect; nearly all actives have a fitted effect of over 60% in size
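Compounds were added to a substrate mix at pH 7.2 (50 mM imidazole, 10 uM ATP, within the enzyme's linear range), followed by Kinase-Glo detection reagent; luminescence was measured after 8 minutes at ambient temperature.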
NPC1 prom act – activates the NPC1 promoter; Huh7 NPC1 promoter luciferase reporter, 24 h; Potency, µM (highest dose often 9.22 µM), inactives show at the highest dose activation, hits mostly activators; 2.4% of 320,000 active; AID 485313; further: % of control where 0% means no effect; nearly all actives have a fitted effect of over 60% in size
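Huh7 reporter cells (NPC1 promoter driving luciferase) are dosed with compound for 24 h at 37 °C, 5% CO2; luciferase detection reagent is then added and luminescence measured after 10 min at ambient temperature.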
SMN2 splice up – enhancers of SMN2 splice variant expression. HEK293 SMN2-luciferase splicing reporter, luminescence, 30-36 h. 2.8% of 210,000 active. AID 1458. Potency, µM (top dose mostly 46.1 µM), inactives show top-dose activity change, positive = activation, most hits filed as activators; further: % of control where 0% means no effect; nearly all actives have a fitted effect of over 55% in size
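HEK293 cells carry an SMN2 […]–luciferase reporter in which exon 7 inclusion puts luciferase in frame. Cells were plated 10-12 h before compound addition, then incubated 30-36 h at 37C. ONE-Glo luminescence was read; sodium butyrate at 4.5 mM final served as control.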
Rab9 promoter act – Rab9 promoter activation; Huh7 Rab9 promoter-luciferase reporter, luminescence, 24 h; Potency, µM (top dose mostly 9.22 µM), without a hit: top-dose activation, negative = inhibition, usual class: activators; 2.8% of 320,000 active; further: % of control where 0% means no effect; nearly all actives have a fitted effect of over 60% in size
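Quantitative HTS format; Huh7 Rab9-luciferase reporter cells (1500/well) receive compound 2 h post-plating, incubate 24 h at 37 °C, then get luciferase reagent for 10 min before luminescence reading.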
The depositor's hits bear a star; ? = inconclusive; . = not tested or not shown; [ ] = remark or other dose. The list is not random: actives were taken first. Their share in the collection is about 7.3%. The call rests on the fitted dose curve; in most records, active means well fitted curve in the direction sought with a large enough effect; inconclusive means small, poorly fitted or top-dose-only effect, or another doubt; inactive means no such curve, though single readings can be large; an effect the other way counts as inactive or inconclusive. Potency means the concentration at half of the fitted maximal effect.

SMILES	FLuc modulator	Luc counter	NPC1 prom act	SMN2 splice up	Rab9 promoter act
COc1ccc2c(c1)CCc1c(C(=O)NCC(C)C)noc1-2	3.4µM*	-2%	1.1µM*	4.5µM*	1.4µM*
CC(=O)c1cc(-c2ccccc2)n(CCC(=O)NCc2ccc(C)cc2)c1C	-3%	.	.	.	.
CSCc1ccc(C(=O)NCCSc2ccc(Br)cc2)cc1	19µM*	.	?	.	?
O=C(Nc1ccccc1Cl)c1csc(-c2cccnc2)n1	12µM*	.	2.8µM*	.	2.8µM*
COc1ccccc1-n1c(/C=C/c2c(C)n(C)c3ccccc23)nc2ccccc2c1=O	-8%	.	.	3%	.
CCOc1ccc(NC(=O)c2ccc3[nH]c(C)c(C)c3c2)cc1	13µM*	.	.	.	.
CCOC(=O)c1c(C)[nH]c(N=Nc2ccccc2)c1C	12µM*	2%	?	4%	?
Cc1nc(-c2ccc(NC(=O)c3ccc(Br)o3)cc2)cs1	1.5µM*	.	1.8µM*	.	0.79µM*
CC(NC(=O)c1cc(COc2ccccc2)on1)c1nccs1 (stereo unspecified)	4.8µM*	.	1.4µM*	.	1.4µM*
COc1cc(C=O)ccc1OCCCCOc1ccccc1[N+](=O)[O-]	-29%	-2%	0%	4%	1%
COc1ccc(N(C(=O)/C=C\C(=O)Nc2ccc(Cl)cc2)C(C(=O)NCc2ccco2)c2ccc(C)cc2)cc1 (stereo unspecified)	-9%	.	.	.	.
Cc1ccccc1CNC(=O)CCCn1c(=O)c2cccn2c2cccnc21	-8%	.	.	.	.
COCCCN=C1NN=C(c2cc(C)n(Cc3ccco3)c2C)CS1	2.7µM*	0%	6.3µM*	?	10%
COc1ccc(OCc2cc(C(=O)NCCN3CCCC(O)C3)no2)c(Cl)c1 (stereo unspecified)	?	.	2%	.	-2%[1.84 µM]
Cc1cccc(NC(=O)Cn2c(=O)ccc3cc(S(=O)(=O)N4CCCC4)ccc32)c1C	-1%	.	.	.	.
CCN(CC)c1ccc(/C=N/NC(=O)c2cccc(N3CCCC3=O)c2)cc1	15µM*	-2%	7%	-5%	-3%
COc1cc(/C=N\Nc2nc3ccccc3o2)cc(OC)c1OC	?	-5%	?	4%	24%
Cc1ccc(Nc2nc(-c3ccncc3)cs2)cc1	0.95µM*	-3%	2.2µM*	.	1.3µM*
O=C(Nc1ccc(F)cc1)c1c(Cl)nc2ccccn12	?	1%	19%	?	24%
CC(=O)N1CCC(=NNc2nc3ccccc3s2)CC1	17µM*	-3%	26%	10%	4µM*
Cc1cccc(C)c1Nc1nnc(SCc2nc3ccccc3s2)s1	6µM*	-3%	6%	?	25%
O=C(Nc1nc2ccccc2[nH]1)NC1CCCCC1	1.5µM*	.	0.45µM*	.	0.4µM*
CCOC(=O)Cc1nc2ccccc2[nH]1	0%	0%	-2%	-2%	1%
CC(=O)OCC(=O)Nc1ccc(N=Nc2ccccc2)cc1	12µM*	0%	2.8µM*	6.3µM*	2.8µM*
COc1ccc(-c2ccc(SCC(=O)Nc3cc(C)on3)nn2)cc1OC	-8%[2.3 µM]	1%	11%	.	?
SMILES	FLuc modulator	Luc counter	NPC1 prom act	SMN2 splice up	Rab9 promoter act
Cc1ccc(OCC(=O)Nc2ccc(-c3nc4ccccc4o3)cc2)c(C)c1	-1%	.	.	?	.
COc1ccc(N2CC(NC(=O)COc3ccc(F)cc3)CC2=O)cc1OC (stereo unspecified)	2%	.	.	.	.
COc1ccc2c(c1)Cc1sc(NC(=O)c3cccs3)nc1-2	?	-22%	4µM*	?	2.8µM*
Cc1cccc(C)c1NC(=O)C(=O)NCC(c1ccc2c(c1)OCO2)N1CCOCC1 (stereo unspecified)	-3%	.	.	.	.
Cc1ccc(-c2cc(C(=O)Nc3ccc(S(=O)(=O)Nc4onc(C)c4C)cc3)c3ccccc3n2)cc1	13µM*	9%	-2%	27%	4%
N#CC(CC(=O)O)=C(c1ccccc1)c1ccccc1	.	0%[7.66 µM]	.	2%[9.22 µM]	.
Cn1c(CO)cnc1SCc1ccc(Cl)cc1	-16%	-2%	3.5µM*	8%	?
Cc1nnc(C)n1/N=C/c1cc2ccccc2nc1Cl	-3%	5%	-1%	17%	-4%
O=C(/C=C/c1ccco1)NCc1ccc2c(c1)OCO2	?	1%	4%	12%	-1%
CCCOc1ccc(C(=O)N2CCCc3ccccc32)cc1	-5%	-6%	7%	8%	0%
COC(=O)[C@H](COC(C)(C)C)NC(=O)O[C@@H]1C(=O)c2ccc(OC)cc2O[C@H]1c1cccc(C(F)(F)F)c1	.	1%	.	-1%	.
CC1=NC(=O)C(N=Nc2ccccc2C(=O)O)N1c1ccccc1 (stereo unspecified)	15µM*	2%	7%	12%	26%
Cc1cc(C2=NNC(=Nc3ccc(S(=O)(=O)N4CCOCC4)cc3)SC2)c(C)n1C	-17%	.	2%	.	-3%
Cc1cc(/C=N/NC(=O)c2ccncc2)c(C)n1-c1cccc(C(F)(F)F)c1	-2%	.	-2%	.	-5%
Cc1ccc(OCCn2nnc3ccccc32)cc1C	21µM*	.	2.5µM*	.	2.5µM*
Cc1[nH]c2ccccc2c1/C=N/NC(=O)c1cccc(F)c1	?	0%	7%	.	15%
O=C(NCc1ccccn1)Nc1ccccc1Cl	-8%	.	14%	.	22%
COc1ccccc1NS(=O)(=O)c1cccc(NC(=O)c2cc3ccccc3oc2=O)c1	11µM*	-17%	2.5µM*	14µM*	3.2µM*
Cc1nnc(NCCc2ccccc2)c2ccccc12	7.6µM*	.	1.6µM*	.	1.4µM*
O=C(Nc1cccc(C(=O)O)c1)Nc1cccc2ccccc12	2.1µM*	.	2µM*	.	3.5µM*
CCOC(=O)C1CCCN(C(=O)c2cc3cc4ccc(OC)cc4nc3o2)C1 (stereo unspecified)	?	.	2%	.	24%
Cc1c(C(=O)N/N=C/c2ccc(O)c(Br)c2)sc(N)c1C#N	13µM*	-2%	-4%	?	-6%
O=C(NCc1ccccc1)c1cc2ccc(O)cc2oc1=O	12µM*	.	?	.	3.2µM*
COc1cc(OC)cc(OC(=O)C2CCN(C3=NS(=O)(=O)c4ccccc43)CC2)c1	6%	.	7%	.	7%
COc1ccc(NC(=O)Nc2ccccn2)cc1OC	19µM*	.	24%	.	19%
O=C(NCCCSc1ccccc1)c1cc(Cl)ccc1O	11µM*	.	-3%	.	-10%
C/C(N)=C(/C#N)C(=O)CSc1nnc(Nc2cccc(C)c2)s1	5.4µM*	2%	?	16µM*	?
NC(=O)c1ccccc1NC(=O)COc1ccc2c(c1)OCO2	4.8µM*	.	2.5µM*	.	3.5µM*
CCOC(=O)CCc1c(C)c2ccc(OCC(=O)OC(C)C)cc2oc1=O	-17%	0%	-1%	0%	-2%

Bioassay records from PubChem.
